Most compounds without a hit are left out; they make up all but 11% or so of the library.
ALDH1A1 block – ALDH1A1 (human) enzyme inhibition; Purified ALDH1A1, NADH fluorescence, propionaldehyde substrate; P00352; actives 7.3% (n = 220,000); Potency, µM (series often up to 75.3 µM), inactives show top-dose activity, negative = inhibition, most hits filed as inhibitors;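 further: potency means the concentration at half of the fitted maximal effect; plate controls were no enzyme wells and a reference inhibitor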
HPGD block – blocks human HPGD enzyme activity; P15428; purified HPGD, NADH fluorescence kinetic, PGE2 substrate; Potency, µM, without a hit: at the highest dose activity change, negative = inhibition, hits mostly inhibitors; actives 4.3% (n = 150,000); AID 894; further: potency means the concentration at half of the fitted maximal effect
Target sequence (P15428 whole entry, looked up): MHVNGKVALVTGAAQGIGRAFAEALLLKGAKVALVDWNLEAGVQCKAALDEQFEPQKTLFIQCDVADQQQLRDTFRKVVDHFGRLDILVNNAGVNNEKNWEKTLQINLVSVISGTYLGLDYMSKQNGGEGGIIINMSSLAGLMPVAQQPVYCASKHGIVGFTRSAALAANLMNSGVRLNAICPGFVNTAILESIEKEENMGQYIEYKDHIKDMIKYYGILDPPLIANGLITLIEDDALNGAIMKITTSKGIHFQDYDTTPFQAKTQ
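NADH formation kinetics: reaction with 30 uM PGE2 and 1 mM NAD+ (final), 20 nM enzyme, Tris-HCl pH 8 with Tween 20, after 15 min compound preincubation at room temperature. Fluorescence change, last versus first of five reads.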
IMPase Li cell – cell-permeable IMPase inhibitors with lithium potentiation; CHO-M1 cells, IP1 TR-FRET (IP-One), carbachol + lithium; Potency, µM (titrated, usually from 59.4 µM), inactives show at the top dose activity, negative = IMPase inhibition, most hits filed as inhibitors; actives 0.35% (n = 210,000); AID 1457; active means well fitted curve in the direction sought with a large enough effect; inconclusive means small, poorly fitted or top-dose-only effect, or another doubt; inactive means no such curve, though single readings can be large; an effect the other way counts as inactive or inconclusive;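 further: IP1 builds up when IMPase is blocked and the TR-FRET signal falls; potency means the concentration at half of the fitted maximal effect; plate controls were basal vehicle for no effect and high inhibitor control for full effect; nearly all actives have a fitted effect of over 50% in size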
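CHO cells stably expressing M1 receptor (2000/well, cultured 16–30 h) treated 30 min at 37C with compound plus low lithium. Cytosolic IP1 by TR-FRET (665/620 ratio and 620 channel) after 10 min lysis; AC50 by Hill fit.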
IMPase inh – IMPase inhibition in cells | P97697 | CHO-M1 cells, IP1 accumulation, HTRF TR-FRET ratio | inhibition (IP1 accumulation), % at 46.1 µM | 120,000 tested, under 10 active | AID 901; active means well fitted curve in the direction sought with a large enough effect in the signal ratio, not every such curve was filed as active; inconclusive means small, poorly fitted or top-dose-only effect, or a change in a side signal; inactive means no such curve, though single readings can be large or run the other way; the % refers to the signal ratio;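 further: cells stimulated with carbachol in lithium chloride buffer; plate controls were DMSO basal wells for no effect and reference inhibitor wells for full effect; higher means more IMPase inhibition seen as more IP1 and lower FRET ratio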
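Measured: the HTRF emission ratio (665/620 nm) plus the 620 nm donor channel, each fitted to the Hill equation to give AC50. Cells were CHO-M1 given compounds up to 46 uM and a 30 min carbachol stimulation at 37C.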
NPSR antagonist – antagonists of human neuropeptide S receptor cAMP signaling; CHO-NPSR cells, cAMP TR-FRET, antagonist mode; Potency, µM (series often up to 38.3 µM), for inactives: top-dose activity change, negative = inhibition, actives largely listed as inhibitors; actives 1% (n = 220,000); active means well fitted curve in the direction sought with a large enough effect; inconclusive means small, poorly fitted or top-dose-only effect, or another doubt; inactive means no such curve, though single readings can be large; an effect the other way counts as inactive or inconclusive; further: potency means the concentration at half of the fitted maximal effect; nearly all actives have a fitted effect of over 50% in size
Target sequence (Q6W5P4 whole entry, looked up): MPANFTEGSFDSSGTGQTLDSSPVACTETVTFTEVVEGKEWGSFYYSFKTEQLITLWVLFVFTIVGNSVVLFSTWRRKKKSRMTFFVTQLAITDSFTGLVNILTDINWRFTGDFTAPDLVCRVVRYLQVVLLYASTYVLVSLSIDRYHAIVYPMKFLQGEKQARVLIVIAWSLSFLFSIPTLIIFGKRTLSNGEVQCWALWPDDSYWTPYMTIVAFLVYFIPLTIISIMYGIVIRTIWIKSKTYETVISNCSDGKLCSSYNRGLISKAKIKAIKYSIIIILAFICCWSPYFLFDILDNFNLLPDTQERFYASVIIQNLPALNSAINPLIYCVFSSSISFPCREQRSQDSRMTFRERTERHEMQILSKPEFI
PNC inhibitor – blocks assembly of the perinucleolar compartment; PC3M PTB-GFP, PNC prevalence imaging, 16 h; hits give low values; activity change (PNC), negative = inhibition, % at 10 µM; actives 3.1% (n = 140,000);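 active means readout at or below -70, meaning at least 70% loss of cells showing the perinucleolar compartment, a nuclear body marking cancer cells; inconclusive means readout between -30 and a set limit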;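 further: plate controls were DMSO wells for no effect and camptothecin positive control wells for full effect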
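PC3M cells stably expressing PTB-GFP, 750–1000 cells/well, treated 16 h at 37 °C with compound (23 nl of library stock), in duplicate. After paraformaldehyde fixation and Hoechst stain, imaged at 20x; PNC prevalence scored by image analysis.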
* hit, by the source's call; [ ] = remark or other dose. Unless noted, the call rests on the fitted dose curve; in most records, active means well fitted inhibition curve with a large enough effect (not every such curve was filed as active); inconclusive means small, poorly fitted or top-dose-only effect, or another doubt; inactive means no such curve, though single readings can be large or run the other way. Unless noted, on the % scale 0 is the no-effect control and ±100 the full control effect.

For COc1ccccc1/C=N/NC(=O)c1ccc(NC(=O)c2ccccc2Br)cc1 the results were ALDH1A1 block inconclusive, HPGD block inconclusive, IMPase Li cell 4.5%, NPSR antagonist -18.8% and PNC inhibitor 52.5.
`COc1ccc(-n2c(SC(C)C(=O)Nc3ncc(Cl)cc3Cl)nc3ccccc32)cc1` (configuration not stated) gave ALDH1A1 block inconclusive, HPGD block -24.0%, IMPase Li cell 21.2%, IMPase inh 10.7, NPSR antagonist -23.4%[46.1 µM] and PNC inhibitor -110.8*.
Screening O=C(CSc1nnc(SCc2cccc3ccccc23)s1)Nc1ccc(C(=O)O)cc1 returned ALDH1A1 block -13.5%, IMPase Li cell 1.0% and NPSR antagonist 7.5%.
Screening Cc1ccc(N2C(S)=C(C#N)C(=O)NC2c2cccs2)cc1 (configuration not stated) returned ALDH1A1 block 2.9%, HPGD block 22.4µM*, IMPase Li cell 0.0%, NPSR antagonist -48.7% and PNC inhibitor -113.9*.
For COCCNC(=O)c1cc2ncc(Br)cn2n1 the results were ALDH1A1 block 3.5%, HPGD block -25.4%, IMPase Li cell 25.3%[38.3 µM], IMPase inh -1.1, NPSR antagonist 1.2%[46.1 µM] and PNC inhibitor inconclusive.
`CCOC(=O)c1ccc(NC(=O)CSc2nc(C)cc(=O)[nH]2)cc1` gave ALDH1A1 block -2.5%, HPGD block 28.2µM*, IMPase Li cell -8.7%[38.3 µM], IMPase inh -4.0, NPSR antagonist -11.3%[46.1 µM] and PNC inhibitor -23.9.
COc1ccc(N/C(=C(/C(Cl)=C(Cl)Cl)[N+](=O)[O-])n2nnc3ccccc32)cc1 was read as ALDH1A1 block 15.8µM*, HPGD block -20.6%, IMPase Li cell 1.2%[38.3 µM], IMPase inh -0.6, NPSR antagonist -7.5%[46.1 µM] and PNC inhibitor 29.7.
For Cc1cccc(N=C2NC(=O)/C(=C/C=C/c3ccco3)S2)c1C the results were ALDH1A1 block 2.82µM*, HPGD block 7.94µM*, IMPase Li cell 21.8%, IMPase inh -8.7, NPSR antagonist -40.4% and PNC inhibitor 24.5.
`CCCN(C(=O)c1ccco1)c1nnc(-c2ccccc2C)s1` gave ALDH1A1 block 8.91µM*, IMPase Li cell 9.1% and NPSR antagonist inconclusive.
Screening O=C(Nc1cccnc1)c1cc(-c2cc(Cl)ccc2O)n[nH]1 returned NPSR antagonist -21.7%.
Screening Cc1ccc(-c2nn(C)c(=O)c3ccccc23)cc1S(=O)(=O)N1CCOCC1 returned ALDH1A1 block 1.4%, HPGD block 14.1µM*, IMPase Li cell 17.9%, IMPase inh -10.1, NPSR antagonist -7.3%[46.1 µM] and PNC inhibitor -7.1.
O=[N+]([O-])c1ccc(COn2nnc3ccccc32)cc1 was read as ALDH1A1 block -1.2%, IMPase Li cell 22.1% and NPSR antagonist -1.7%.
O=C1C=CC2=C3c4cc(O)c(O)cc4CC3(O)COC2=C1O (configuration not stated) was read as ALDH1A1 block inconclusive, HPGD block 25.1µM*, IMPase Li cell 34.7% and IMPase inh inconclusive.
COc1ccc(-n2c(N)c(C(=O)NCc3cccnc3)sc2=S)cc1 was read as ALDH1A1 block 1.5%, HPGD block -5.8%, IMPase Li cell inconclusive, IMPase inh 0.9, NPSR antagonist -8.9%[46.1 µM] and PNC inhibitor 23.5.
CCOc1ccc(NC(=S)N(CCCN2CCOCC2)Cc2cn(C)c3ccccc23)cc1 was read as ALDH1A1 block 3.98µM*, HPGD block -16.1%, IMPase Li cell 0.3%, NPSR antagonist -9.2% and PNC inhibitor inconclusive.
Cc1cc(C)cc(N2C(=O)CC(Sc3ncn[nH]3)C2=O)c1 (configuration not stated) was read as ALDH1A1 block 2µM*, IMPase Li cell -4.2% and NPSR antagonist 3.6%.
CC(=O)Nc1ccccc1-c1nc2ccc(C(=O)N3CCN(c4ccccc4)CC3)cc2[nH]c1=O was read as ALDH1A1 block 28.2µM*, HPGD block inconclusive, IMPase Li cell 13.7%, IMPase inh 0.1, NPSR antagonist -7.5% and PNC inhibitor 143.2.
`CC(C)(C)n1cnc(C(N)=O)c1N` gave ALDH1A1 block 10µM*, HPGD block 0.9%, IMPase Li cell 6.5%, NPSR antagonist 11.4% and PNC inhibitor -7.9.
Screening O=C(c1cccnc1)N1CCN(C(=O)c2cccs2)CC1 returned ALDH1A1 block 3.5%, HPGD block 0.1%, IMPase Li cell 19.7%[38.3 µM], IMPase inh 8.9, NPSR antagonist -4.5%[46.1 µM] and PNC inhibitor 47.8.
COc1ccc(N(CC(=O)N/N=C/c2ccco2)S(=O)(=O)c2ccccc2)cc1 was read as ALDH1A1 block -12.1%, HPGD block -6.1%, IMPase Li cell -1.6%, IMPase inh 5.2, NPSR antagonist -9.8%[46.1 µM] and PNC inhibitor -14.4.
For Cc1nn(-c2ccccc2)c(C)c1C(=O)OC/C(O)=C(\C#N)c1nc2ccccc2[nH]1 the results were ALDH1A1 block -1.4%, HPGD block -28.5%, IMPase Li cell -6.3%[38.3 µM], IMPase inh 4.0, NPSR antagonist -20.1%[46.1 µM] and PNC inhibitor -21.4.
Screening CC(=O)c1cc(C#N)c(SCc2ccccc2)nc1C returned ALDH1A1 block 17.8µM*, HPGD block -20.2%, IMPase Li cell 1.4%[38.3 µM], IMPase inh 4.8, NPSR antagonist -15.1%[46.1 µM] and PNC inhibitor inconclusive.
COc1ccc(NC(=O)O/N=C/c2c(C)nn(C(C)(C)C)c2C)cc1 was read as ALDH1A1 block inconclusive and NPSR antagonist 9.0%.
Screening CCn1nnnc1SCC(=O)N1c2ccccc2CCc2ccccc21 returned ALDH1A1 block 2µM*, HPGD block -6.8%, IMPase Li cell 20.9%, IMPase inh -0.1, NPSR antagonist -14.5%[46.1 µM] and PNC inhibitor inconclusive.
COc1ncc2nc(-c3cccs3)c(=O)n(CCC#N)c2n1 was read as ALDH1A1 block inconclusive and IMPase Li cell -7.1%.
Screening O=C(Nc1ccc(Oc2c(F)c(F)c(F)c(F)c2F)cc1)OC1CCN2Cc3ccccc3N=C12 (configuration not stated) returned NPSR antagonist 2µM*.
`COc1ccc2nc(NC(=O)c3ccc(NS(=O)(=O)c4cccs4)cc3)sc2c1` gave ALDH1A1 block inconclusive, HPGD block inconclusive, IMPase Li cell 12.4%, NPSR antagonist -9.3% and PNC inhibitor inconclusive.
